Shown are actives, neighbours in structure and some others; about 2.8% of the full set was active somewhere.
Peg3 prom inh-1 – reduces Peg3 promoter-driven luciferase expression in HeLa. 1.7% of 360,000 active. AID 588405. HeLa PEG-Prom luciferase reporter, luminescence, overnight. inhibition, % at 20 µM;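 active = inhibition of at least 50% at 20 µM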
PAX8 inh HTS – inhibitors of PAX8 transcriptional activity in RMG-I cells | RMG-I TPO-luciferase reporter, SteadyGlo, 24 h | inhibition, % at 12.6 µM | 1.2% of 360,000 active | AID 652154;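 active = mean replicate inhibition at least 60% with every replicate also reaching 60%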;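 note: luciferase light reporting Pax8 driven TPO promoter activity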
Shn3 inh set2 – reduces Shn3 3'UTR luciferase signal in osteoblasts | 0.52% of 360,000 active | Clone20 osteoblast Shn3 3'UTR firefly luciferase, 24 h | inhibition, % at 12.5 µM;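 active = mean inhibition of at least 75% with every replicate also reaching 75%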
TRPM1 prom inh – reduces MITF-dependent TRPM1 promoter luciferase signal; inhibition, % at 12.5 µM; SK-MEL-5 TRPM1 promoter luciferase, 24 h; 0.83% of 330,000 active;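 active = mean inhibition across replicates of 60% or more, whatever share of single replicates reaches that level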
HIF-2a block – blocks HIF-2a reporter activity; 786-0 RCC cells HIF-2a reporter, luciferase luminescence, overnight; inhibition, % at 18.8 µM; 0.72% of 360,000 active;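 active = inhibition of the luminescence signal of 40% or more relative to plate controls, in a single-dose primary screen at 18.75 µM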
EBV LMP1 NFkB – Epstein-Barr LMP1 NF-kappaB reporter inhibition; 0.69% of 350,000 active; LMP1-induced NF-kappaB luciferase reporter cells, luminescence; inhibition, % at 12.5 µM; in the data active = inhibition above about 41%
Peg3 prom inh-2 – Peg3 promoter inhibition confirmation | shares compounds with Peg3 prom inh-1 | HeLa PEG-Prom luciferase reporter, luminescence, overnight | inhibition, % at 20 µM | 84% of 1,300 active | AID 602417;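 active = at 20 µM dose, 40% or more inhibition averaged across four replicates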
Hits are given with their value; . = inactive; / = no result shown.

SMILES	Peg3 prom inh-1	PAX8 inh HTS	Shn3 inh set2	TRPM1 prom inh	HIF-2a block	EBV LMP1 NFkB	Peg3 prom inh-2
O=C(COc1ccc(Cl)cc1Cl)Nc1ccccn1	92	/	.	80	81	64	87
Cc1cccc(NC(=O)c2nc[nH]c2C(=O)NCCCCNC(=O)c2[nH]cnc2C(=O)Nc2cccc(C)c2)c1	77.7	.	.	.	.	.	.
CC1(C(=O)Nc2cccc(Oc3ccccc3)c2)Cc2c(-c3ccccc3)ccnc2O1 (stereo not given)	.	.	.	/	.	/	/
CCC(=O)N(C)C[C@H]1[C@H](c2ccc(C3=CCCC3)cc2)[C@@H](CO)N1C(=O)CC	/	.	/	/	/	/	/
Cc1nn(CC(=O)N2c3ccccc3NC(=O)C2(C)C)c(C)c1[N+](=O)[O-]	.	.	.	.	.	.	/
OC[C@H]1[C@H](c2ccc(-c3ccc(F)cc3)cc2)[C@@H]2CN(CCC(F)(F)F)CCCCN12	/	.	/	/	/	/	/
COc1ccc(NC(=O)Nc2ccc3c(c2)C(=O)N([C@H](C)CO)C[C@@H](C)[C@H](CN(C)Cc2ccc4c(c2)OCO4)OCCCC[C@@H](C)O3)cc1	/	.	/	/	/	/	/
COc1cccc(C(=O)O/N=C(\N)c2ccccn2)c1	87	.	.	84	.	68	69
O=C(CCCN1C(=O)/C(=C/c2ccccc2Cl)SC1=S)NNC(=O)c1ccc(Cl)cc1Cl	66	.	.	.	73	.	43
Cc1ccc(NC(=O)Nc2ccnc(-c3cccnc3)n2)cc1	87.8	.	.	.	.	.	67.1
CN1C(=O)c2cc(NC(=O)c3cccc(F)c3)ccc2OC[C@@H]2O[C@@H](CC(=O)O)CC[C@H]21	/	.	/	/	/	/	/
O=C(CCN1C(=O)/C(=C/c2ccc(F)cc2)SC1=S)N[C@@H](CO)Cc1ccccc1	78.6	.	.	.	.	.	72.3
COC1=C(Br)C(=O)c2ncccc2C1=O	100.5	.	.	65.0	72.0	.	99.2
Cc1ccc(C)c(Cn2c3ccccc3c3cnn(CC(=O)NCc4ccccn4)c(=O)c32)c1	.	.	.	.	.	.	/
OCCNCc1cc(Br)ccc1OCc1ccc(Cl)cc1Cl	65	/	.	.	.	.	62
CCCC(=O)N1CCN(c2ccc(NC(=O)c3cccs3)cc2Cl)CC1	.	.	.	.	.	.	/
O=C(C(=O)N(Cc1ccccc1)Cc1ccccc1)c1c(-c2ccccc2)[nH]c2ccccc12	63.8	88.4	.	.	.	.	68.2
CN(C)CC#Cc1ccc([C@@H]2[C@@H](CO)N3CCCCN(CC4CC4)C[C@@H]23)cc1	/	.	/	/	/	/	/
C[C@H]1CN([C@@H](C)CO)C(=O)c2cc(NC(=O)CCCCCC(=O)Nc3ccccc3N)ccc2O[C@@H]1CN(C)C	/	.	/	/	/	/	/
COc1ccc(-n2nc([N+](=O)[O-])c(=NCc3ccco3)n2O)cc1	.	.	.	.	.	.	/
COc1cc(CNCCCN2CCOCC2)cc(Br)c1OCc1ccc(Cl)cc1	100	.	.	.	.	.	100
COCC(=O)N1CCCCN2[C@H](CO)[C@H](c3ccc(-c4ccc(C)cc4)cc3)[C@H]2C1	/	.	/	/	/	/	/
Cc1c(C)c2ccc(OCC(=O)Nc3ccccn3)c(C)c2oc1=O	93	.	94	87	78	.	84
Cc1noc(C)c1S(=O)(=O)N(C)C[C@H]1OCCCC[C@H](C)Oc2ccc(N(C)C)cc2C(=O)N([C@H](C)CO)C[C@@H]1C	/	.	/	/	/	/	/
CC(C)C[C@@H](CN1CCC[C@@H]1CN1C(=S)NC[C@@H]1Cc1ccccc1)N1C[C@H](Cc2ccc(O)cc2)N(CC2CCCCC2)C1=S	.	.	.	/	.	/	/
SMILES	Peg3 prom inh-1	PAX8 inh HTS	Shn3 inh set2	TRPM1 prom inh	HIF-2a block	EBV LMP1 NFkB	Peg3 prom inh-2
Cc1cc(C(=O)CSc2nnc3ccccn23)c(C)n1-c1ccccc1	101	81	.	78	84	81	81
N/C(=N\OC(=O)c1ccc(Cl)cc1Cl)c1ccccn1	68	77	.	.	.	56	.
O=C(C[C@H]1C=C[C@H](NC(=O)NC2CCCCC2)[C@@H](CO)O1)NCc1ccc(F)cc1	/	.	/	/	/	/	/
CCCn1c(O)c(N=NC(=O)c2ccco2)c2ccccc21	.	.	.	.	.	.	/
O=C(Nc1ccc2c(c1)OCO2)N[C@@H]1C=C[C@H](CC(=O)N2CCN(c3ccccc3)CC2)O[C@H]1CO	/	.	/	/	/	/	/
Cc1ccc(Oc2ccc(NC(=O)Cn3ccsc3=N)cc2)cc1	53.0	/	.	.	.	.	.
CN1C(=O)c2cc(NC(=O)C3CCOCC3)ccc2OC[C@H]2O[C@H](CC(=O)NCC3CC3)CC[C@@H]21	/	.	/	/	/	/	/
CC(=O)c1cccc(NC(=O)c2cccc3c(-c4cccnc4)coc23)c1	66.2	.	.	/	.	/	60.6
O=C(Cc1ccccc1)N[C@@H]1CC[C@@H](CC(=O)N2CCCCC2)O[C@H]1CO	/	.	/	/	/	/	/
C[C@@H]1CN([C@@H](C)CO)C(=O)c2cccc(NC(=O)c3ccc(-c4nccs4)cc3)c2O[C@@H]1CN(C)CC1CCCCC1	/	.	/	/	/	/	/
N#C[C@@H]1[C@H](c2ccc(-c3ccc(F)cc3)cc2)[C@@H](CO)N1C(=O)Cc1ccccc1	/	.	/	/	/	/	/
Cc1nn(-c2nc3ccccc3[nH]2)c(=O)c2ccccc12	104	105	93	96	95	81	99
O=C(CCN1CCCCC1)NCC[C@H]1CC[C@H](NC(=O)c2ccc(F)cc2)[C@H](CO)O1	/	.	/	/	/	/	/
CC(C(=O)N1CCCCCC1)N(c1ccc(Cl)cc1)S(C)(=O)=O (stereo not given)	.	.	.	.	.	.	/
c1cncc(-c2nc(NCC3COc4ccccc4O3)c3ccccc3n2)c1 (stereo not given)	58	/	.	.	.	.	68
O=C(CN1CCCC1)Nc1ccc(-c2nc3cc(NC(=O)CN4CCCC4)ccc3o2)cc1	71.5	/	.	.	.	.	92.3
COc1cc(N=Nc2c(O)c3ccccc3[nH]c2=O)c(OC)cc1N=Nc1ccccc1	59	/	.	.	.	.	83
Cn1c(=O)c(C(=O)CCl)c(N)n(Cc2ccccc2)c1=O	69	.	.	.	.	.	51
CCN(CC)CCC(c1ccc(N(C)C)cc1)c1c(OC)cc(OC)c2c(-c3ccccc3)cc(=O)oc12 (stereo not given)	84	.	.	.	.	.	.
COC(=O)C[C@@H]1CC[C@H]2[C@@H](COC[C@@H](O)CN2S(=O)(=O)c2ccccc2C)O1	/	.	/	/	/	/	/
N=c1n(CCN2CCCC2)c2ccccc2n1CC(O)c1ccc(Cl)c(Cl)c1 (stereo not given)	114.8	.	.	99.3	.	.	98.5
COc1ccc(C2c3ccc4ccccc4c3Oc3ncn(CCO)c(=N)c32)cc1OC (stereo not given)	60	/	.	.	.	.	82
CC(C)CC(N)c1csc(NC(=O)Nc2ccccc2C(C)(C)C)n1 (stereo not given)	67.2	.	.	/	.	/	90.6
Cc1c(N=C2C=C(Br)C(=O)C(Br)=C2)c(=O)n(-c2ccccc2)n1C	.	.	.	.	.	.	/

Assay outcomes from PubChem.
